Results as given in PubChem BioAssay.
The source made the active and inactive calls.

How the values were obtained:
[1] = binders of probe aFSTL3 on microarray, primary screen, stem cell growth factor project, biochemical, small-molecule microarray, fluorescence 635/667 (AID 1064); details: higher = more signal;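 also: measures binding of the biotinylated anti-FSTL3 antibody to printed compounds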
[2] = binders from COS7 lysate, DM2A8 probe, primary screen, torsin A project, cell lysate, small-molecule microarray, fluorescence 635/667 (AID 1065); details: higher = more signal, COS7 lysate expressing mutant human TOR1A
[3] = binders of probe aFGF2 on microarray, primary screen, stem cell growth factor project, biochemical, small-molecule microarray, fluorescence 635/667 (AID 1067); details: higher = more signal;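 also: measures binding of biotinylated aFGF2 protein to printed compounds on slides; z-score merges feature fluorescence and signal-to-noise across triplicate slides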
[4] = binders of probe aFGF10 on microarray, primary screen, stem cell growth factor project, biochemical, small-molecule microarray, fluorescence 635/667 (AID 1071); details: higher = more signal;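 also: score merges 667 nm spot intensity and signal to noise from triplicate slides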
[5] = target: Neurogenic locus notch homolog protein 2 (Homo sapiens) (UniProt Q04721); test: Notch2 binders on small-molecule microarrays, primary screen, biochemical, small-molecule microarray, 635 nm fluorescence, stem cell growth factors (AID 1073); details: Notch2 binding, higher = more signal
Chain of Neurogenic locus notch homolog protein 2 (Homo sapiens) (Q04721 whole entry, looked up, canonical isoform): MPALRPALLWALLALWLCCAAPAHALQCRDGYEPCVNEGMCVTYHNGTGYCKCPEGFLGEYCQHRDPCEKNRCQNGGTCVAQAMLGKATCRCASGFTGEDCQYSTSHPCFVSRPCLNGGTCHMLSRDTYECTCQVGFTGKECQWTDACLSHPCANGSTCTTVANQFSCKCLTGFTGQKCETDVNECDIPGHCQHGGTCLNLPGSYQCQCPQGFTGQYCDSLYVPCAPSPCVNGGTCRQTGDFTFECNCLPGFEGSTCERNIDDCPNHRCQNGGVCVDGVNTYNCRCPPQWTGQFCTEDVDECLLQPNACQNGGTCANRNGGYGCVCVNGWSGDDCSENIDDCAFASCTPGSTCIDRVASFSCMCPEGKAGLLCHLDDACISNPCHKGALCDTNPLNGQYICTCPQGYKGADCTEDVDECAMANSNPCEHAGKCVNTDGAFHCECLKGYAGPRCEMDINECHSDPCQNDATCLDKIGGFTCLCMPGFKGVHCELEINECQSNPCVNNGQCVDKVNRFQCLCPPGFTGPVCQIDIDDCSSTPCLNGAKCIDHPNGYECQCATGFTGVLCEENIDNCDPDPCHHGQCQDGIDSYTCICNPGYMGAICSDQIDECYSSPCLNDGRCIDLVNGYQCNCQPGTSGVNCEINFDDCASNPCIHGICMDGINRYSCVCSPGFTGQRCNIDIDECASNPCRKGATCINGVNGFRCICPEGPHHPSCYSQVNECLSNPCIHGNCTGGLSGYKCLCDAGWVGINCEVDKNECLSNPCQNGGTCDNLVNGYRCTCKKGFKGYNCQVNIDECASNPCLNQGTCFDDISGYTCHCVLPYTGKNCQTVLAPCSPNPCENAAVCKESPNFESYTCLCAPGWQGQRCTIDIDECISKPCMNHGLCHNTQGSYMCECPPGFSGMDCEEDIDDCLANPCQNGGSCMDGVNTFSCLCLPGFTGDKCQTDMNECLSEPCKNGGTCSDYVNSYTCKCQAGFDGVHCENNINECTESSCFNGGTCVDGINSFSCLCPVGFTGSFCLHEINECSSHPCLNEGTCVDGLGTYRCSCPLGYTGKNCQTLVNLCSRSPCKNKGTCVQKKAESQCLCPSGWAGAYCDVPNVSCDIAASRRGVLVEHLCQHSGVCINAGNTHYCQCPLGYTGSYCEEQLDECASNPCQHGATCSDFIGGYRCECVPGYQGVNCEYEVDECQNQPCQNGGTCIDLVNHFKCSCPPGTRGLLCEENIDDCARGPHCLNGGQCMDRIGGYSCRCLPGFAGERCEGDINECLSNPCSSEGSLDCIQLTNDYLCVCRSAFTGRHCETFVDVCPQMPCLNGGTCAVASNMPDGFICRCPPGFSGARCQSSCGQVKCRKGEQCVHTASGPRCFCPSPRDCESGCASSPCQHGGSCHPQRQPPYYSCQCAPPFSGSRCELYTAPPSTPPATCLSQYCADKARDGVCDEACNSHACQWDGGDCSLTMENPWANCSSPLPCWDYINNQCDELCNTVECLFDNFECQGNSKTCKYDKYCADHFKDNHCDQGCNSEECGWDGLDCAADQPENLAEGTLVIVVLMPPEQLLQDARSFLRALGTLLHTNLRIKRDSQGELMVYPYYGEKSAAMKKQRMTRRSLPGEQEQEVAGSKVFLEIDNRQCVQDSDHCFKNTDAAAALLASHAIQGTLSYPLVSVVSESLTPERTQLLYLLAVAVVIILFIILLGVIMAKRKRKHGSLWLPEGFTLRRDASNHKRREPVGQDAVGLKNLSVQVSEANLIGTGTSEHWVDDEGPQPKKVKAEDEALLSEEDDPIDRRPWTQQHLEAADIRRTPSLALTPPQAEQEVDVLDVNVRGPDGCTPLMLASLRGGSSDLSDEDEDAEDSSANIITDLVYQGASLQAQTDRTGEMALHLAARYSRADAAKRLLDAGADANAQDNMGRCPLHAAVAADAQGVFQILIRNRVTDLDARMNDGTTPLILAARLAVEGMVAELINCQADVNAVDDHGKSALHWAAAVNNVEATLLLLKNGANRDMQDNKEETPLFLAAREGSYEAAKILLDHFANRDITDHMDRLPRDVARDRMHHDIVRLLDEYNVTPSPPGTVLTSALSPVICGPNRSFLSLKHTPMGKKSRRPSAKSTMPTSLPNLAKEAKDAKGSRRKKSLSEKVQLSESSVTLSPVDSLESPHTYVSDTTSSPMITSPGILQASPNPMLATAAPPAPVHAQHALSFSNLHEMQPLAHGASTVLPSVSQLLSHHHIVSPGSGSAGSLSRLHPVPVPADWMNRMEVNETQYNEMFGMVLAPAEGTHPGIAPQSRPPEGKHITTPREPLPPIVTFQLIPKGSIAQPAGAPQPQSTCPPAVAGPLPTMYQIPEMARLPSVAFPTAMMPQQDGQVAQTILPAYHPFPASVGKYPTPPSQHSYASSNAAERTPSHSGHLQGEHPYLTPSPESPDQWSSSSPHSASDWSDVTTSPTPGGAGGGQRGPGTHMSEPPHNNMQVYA

[6] = target: Pro-neuregulin-1, membrane-bound isoform (Homo sapiens) (UniProt Q02297); test: NRG1 binders on small-molecule microarrays, primary screen, psychiatric disease protein project, biochemical, small-molecule microarray, fluorescence 635/667 (AID 1075); details: NRG1 binding, 635 nm fluorescence, higher = more signal;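 also: score combines 667 nm spot fluorescence with signal to noise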
Chain of Pro-neuregulin-1, membrane-bound isoform (Homo sapiens) (Q02297 whole entry, looked up, the tested form may be a part, canonical isoform): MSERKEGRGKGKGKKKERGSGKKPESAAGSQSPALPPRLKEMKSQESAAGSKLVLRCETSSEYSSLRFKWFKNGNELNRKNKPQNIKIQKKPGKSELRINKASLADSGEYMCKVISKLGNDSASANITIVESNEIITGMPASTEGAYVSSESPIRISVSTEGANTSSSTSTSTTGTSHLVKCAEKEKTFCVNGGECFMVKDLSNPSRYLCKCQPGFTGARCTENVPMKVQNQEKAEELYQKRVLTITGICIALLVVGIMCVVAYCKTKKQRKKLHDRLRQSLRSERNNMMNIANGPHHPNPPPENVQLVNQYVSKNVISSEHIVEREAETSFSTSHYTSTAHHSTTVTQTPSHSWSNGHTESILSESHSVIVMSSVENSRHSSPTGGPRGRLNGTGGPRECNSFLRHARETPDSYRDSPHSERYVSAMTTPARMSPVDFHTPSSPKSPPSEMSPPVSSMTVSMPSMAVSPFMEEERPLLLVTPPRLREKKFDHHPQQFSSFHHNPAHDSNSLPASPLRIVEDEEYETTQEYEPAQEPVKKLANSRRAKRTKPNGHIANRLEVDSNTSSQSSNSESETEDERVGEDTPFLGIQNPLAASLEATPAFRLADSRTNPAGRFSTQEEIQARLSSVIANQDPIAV

[7] = test system: Neuregulin-1 EGF-like domain; test: binders of neuregulin-1 EGF-like domain, primary screen, biochemical, small-molecule microarray, 635 nm fluorescence (AID 1081); details: small-molecule microarray binding, higher = more signal;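 also: binding of the protein to compounds printed on small-molecule microarray slides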
[8] = FRG1 promoter luciferase signal modulators, primary screen, FRG1 inhibition for FSHD, cell-based, C2C12 myotubes, firefly/Renilla luciferase, luminescence (AID 1084); details: higher = more signal, called active from +8 up or from −8 down
[9] = binders of probe aFST on microarray, primary screen, stem cell growth factor project, biochemical, small-molecule microarray, fluorescence 635/667 (AID 1086); details: higher = more signal;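 also: score merges 667 nm fluorescence with signal-to-noise of each printed compound spot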
[10] = binders of probe aHhip on microarray, primary screen, stem cell growth factor project, biochemical, small-molecule microarray, fluorescence 635/667 (AID 1087); details: higher = more signal;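 also: score merges spot fluorescence at 667nm with spot signal to noise ratio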
[11] = test system: PRMT1 (protein arginine N-methyltransferase 1); test: PRMT1 binders on small-molecule microarrays, primary screen, biochemical, small-molecule microarray, 635 nm fluorescence (AID 1088); details: small-molecule microarray binding, higher = more signal;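 also: binding of Prmt1 protein to compounds spotted on small-molecule microarray slides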
[12] = yeast growth modulation, basal conditions, primary screen, YJM789 clinical isolate, OD600, 24 h (AID 1089);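 also: growth of clinical yeast isolate S. cerevisiae YJM 789 seeded 1000 cells per well; test concentration not given here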; details: S. cerevisiae YJM789 growth, higher = more signal, called active from +8 up or from −8 down
[13] = fission yeast growth modulation, primary screen, strain 972, OD600, 24 h, no modulator (AID 1090);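 also: basal condition with compound alone and no growth modifier present; test concentration not given here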; details: S. pombe 972 growth, higher = more signal, called active from +8 up or from −8 down
[14] = S. cerevisiae growth modulation with rapamycin, primary screen, strain BY4716, OD600, 96 h (AID 1091); details: higher = more signal, called active from +8 up or from −8 down; also: test concentration not given here
[15] = target: Torsin-1A-interacting protein 2 (Homo sapiens) (UniProt Q8NFQ8); test: LULL1 binders on small-molecule microarray, primary screen, cell lysate, human LULL1 lysate, 635/667 nm fluorescence (AID 1092); details: hLULL1 lysate binding, 635 nm fluorescence, higher = more signal;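 also: probe is lysate of COS7 cells overexpressing human LULL1; score merges per-feature 667 nm fluorescence with signal-to-noise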
Chain of Torsin-1A-interacting protein 2 (Homo sapiens) (Q8NFQ8 whole entry, looked up): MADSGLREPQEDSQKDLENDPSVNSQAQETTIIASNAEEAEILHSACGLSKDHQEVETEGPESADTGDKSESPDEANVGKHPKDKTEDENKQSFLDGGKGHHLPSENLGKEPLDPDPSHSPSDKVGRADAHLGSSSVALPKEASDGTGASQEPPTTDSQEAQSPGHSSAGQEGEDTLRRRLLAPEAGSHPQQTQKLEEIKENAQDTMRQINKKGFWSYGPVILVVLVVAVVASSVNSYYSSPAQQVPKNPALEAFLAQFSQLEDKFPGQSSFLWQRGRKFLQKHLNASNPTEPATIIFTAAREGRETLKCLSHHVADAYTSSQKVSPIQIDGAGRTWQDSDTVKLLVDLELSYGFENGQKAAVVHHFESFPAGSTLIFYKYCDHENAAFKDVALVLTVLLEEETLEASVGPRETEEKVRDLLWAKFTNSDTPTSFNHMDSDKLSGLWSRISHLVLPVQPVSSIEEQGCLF

[16] = E. coli growth modulation, two-sided OD650, primary screen, E. coli filamentation project, strain DRC41, 24 h (AID 1093); details: OD650, 24 h, higher = more signal, called active from +8 up or from −8 down;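 also: MC1000 strain lacking acrAB efflux and sulA so SOS filamentation is blocked; test concentration not given here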
[17] = small-molecule microarray binders of probe aLefty2, primary screen, biochemical, biotinylated probe, 635/667 nm fluorescence (AID 1094); details: higher = more signal;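 also: score merges spot fluorescence near 667 nm with spot signal-to-noise ratio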
[18] = test system: Noggin (protein binding on small-molecule microarray); test: Noggin binders on small-molecule microarray, primary screen, biochemical, 635/667 nm fluorescence (AID 1095); details: 635 nm fluorescence, higher = more signal;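 also: score merges 667 nm feature fluorescence with signal to noise over triplicate slides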
[19] = target: Neurogenic locus notch homolog protein 3 (Homo sapiens) (UniProt Q9UM47); test: NOTCH3 binders on small-molecule microarray, primary screen, biochemical, 635/667 nm fluorescence (AID 1096); details: NOTCH3 binding, 635 nm fluorescence, higher = more signal
[20] = small-molecule microarray binders of probe aEGFR, primary screen, biochemical, biotinylated probe, 635/667 nm fluorescence (AID 1097); details: higher = more signal;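 also: probe is a biotinylated anti-EGFR antibody binding compounds printed on slides; score combines fluorescence near 667 nm and signal to noise of each spot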

SMILES	composite z-score [1]	composite z-score [2]	composite z-score [3]	composite z-score [4]	composite z-score [5]	composite z-score [6]	composite z-score [7]	z-score [8]	composite z-score [9]	composite z-score [10]	composite z-score [11]	z-score [12]	z-score [13]	z-score [14]	composite z-score [15]	z-score [16]	composite z-score [17]	composite z-score [18]	composite z-score [19]	composite z-score [20]
COC(=O)Cn1c(C(=O)N2CCCC2)cc2c1C[C@H]1CN(C(=O)c3ccccc3)[C@@](Cc3ccc(OC)cc3)(C(=O)OC)[C@@H]21	0.666	-0.157	0.236	0.495	1.68	1.8	1.27	0.0502 (inactive)	1.7	0.151	-0.709	0.742 (inactive)	1.39 (inactive)	2.75 (inactive)	3.24	-0.485 (inactive)	0.531	-1.02	1.13	0.434
CCN1C(C)=C(C(=O)OC)[C@@H](c2ccccc2)N2C(=O)[C@](O)(C(=O)OC)[C@@H](c3ccccc3)C(C(=O)c3ccccc3)=C12	-0.14	0.36	-0.0493	0.671	0.442	0.607	0.708	-4.12 (inactive)	0.0486	0.141	0.481	-0.59 (inactive)	-4.98 (inactive)	-0.714 (inactive)	1.41	1.43 (inactive)	-0.132	0.416	0.685	0.0255
CC(C)CN1C(=O)[C@@]2(Cc3ccccc31)c1ccccc1C(=O)N(C1CCCCC1)[C@H]2c1ccc(CO)cc1	0.523	-0.21	-0.172	-0.538	-1.08	-0.388	-0.0501	0.172 (inactive)	-0.382	-0.226	0.499	-1.6 (inactive)	-1.32 (inactive)	-2.34 (inactive)	2.01	1.56 (inactive)	-0.121	-0.901	-1.35	-0.179
C=C(COC)/C(=C/C[C@H](OC(C)=O)c1ccc(OCCO)cc1)c1cnc2ccccc2c1	0.0732	0.0548	0.0001	0.765	1.41	-0.0967	0.99	0.345 (inactive)	0.372	0.176	1.46	1.53 (inactive)	-1.49 (inactive)	1.09 (inactive)	1.05	1.12 (inactive)	0.0707	0.935	1.1	-0.0039
CCCC=C(CCC)[C@@H](NS(=O)(=O)c1cccc(C(F)(F)F)c1)c1ccc(C(=O)OC)cc1	2.23	0.131	0.731	-0.0446	0.318	-0.0702	0.53	2.49 (inactive)	2.13	0.171	0.133	0.483 (inactive)	0.441 (inactive)	-0.182 (inactive)	0.468	-0.228 (inactive)	1.06	1.3	0.0083	0.912
CC1=C([C@H](O)CCc2ccccc2)[C@H](CO)[C@@H]2C(=O)N(Cc3ccccc3)C(=O)[C@@H]2C1	-0.183	0.0897	0.0137	0.216	0.585	0.181	-0.107	-0.69 (inactive)	0.0747	-0.174	-0.262	-0.466 (inactive)	-1.41 (inactive)	-0.873 (inactive)	-0.2	1.72 (inactive)	0.0769	0.932	0.497	-0.085
O=C1c2ccccc2[C@](Cc2ccccc2I)(C(=O)NCC(F)(F)F)[C@H](c2ccc(CO)cc2)N1Cc1ccccc1C(F)(F)F	-0.379	0.57	-0.0856	0.22	0.902	1	1.2	-0.307 (inactive)	1.16	-0.466	1.34	0.129 (inactive)	-1.15 (inactive)	-1.32 (inactive)	2.54	0.098 (inactive)	-0.366	-0.11	1.02	0.0443
O=C(CS)NCCCCCNC(=O)[C@H]1C[C@H]2C(=O)N[C@@H](Cc3ccccc3)C(=O)N2[C@H]1c1ccc(O)cc1	0.593	0.395	-0.0176	0.645	1.02	0.541	1.23	0.658 (inactive)	0.446	-0.0919	1.54	0.662 (inactive)	-0.982 (inactive)	1.86 (inactive)	2.18	1.12 (inactive)	-0.107	1.48	0.781	0.178
COc1ccc([Si](C)(C)[C@H]2[C@H](CCO)O[C@@]3(C(=O)N(Cc4ccc(N5CCCCC5=O)cc4)c4ccccc43)[C@@H]2C)cc1	0.0352	0.959	-0.0747	-0.0971	0.308	1.46	1.05	-4.59 (inactive)	0.172	-0.0994	1.54	-0.025 (inactive)	-0.717 (inactive)	2.28 (inactive)	1.88	1.9 (inactive)	-0.116	0.993	1.07	-0.0288
COc1ccc(C(=O)Nc2ccc(CN3C(=O)[C@]4(O[C@H](CCn5cc(CCO)nn5)[C@@H]([Si](C)(C)c5ccc(OC)cc5)[C@@H]4C)c4ccccc43)cc2)cc1	0.263	0.259	0.0331	1.05	1.46	0.485	1.09	-3.72 (inactive)	-0.177	-0.0645	1.56	1.42 (inactive)	-7.78 (inactive)	1.13 (inactive)	0.961	1.07 (inactive)	0.201	1.65	1.08	0.14
COC(=O)[C@@]1(Cc2ccccc2N=[N+]=[N-])N=C(c2ccc(OCCCO)cc2)O[C@H]1c1ccccc1CN=[N+]=[N-]	0.413	0.378	-0.0899	-0.136	0.0109	1.12	1.29	-1.38 (inactive)	0.69	0.0053	1.41	0.653 (inactive)	-1.3 (inactive)	28.5 (active)	2.6	0.255 (inactive)	0.0641	0.836	0.041	-0.114
COc1ccc(NN2C(C(O)c3cc(OC)c(OC)c(OC)c3)C=CC3C(=O)N(C4CCCCC4)C(=O)C32)cc1 (stereo not given)	0.833	-0.194	0.123	0.767	1.63	1.09	1.07	1.02 (inactive)	1.51	0.0734	0.544	0.199 (inactive)	0.966 (inactive)	0.169 (inactive)	2.87	-0.319 (inactive)	0.358	0.116	1.08	0.142
NC(=O)NCC#Cc1ccc2c(c1)[C@]1(C(=O)N2)[C@H](C(N)=O)[C@H]2C(=O)O[C@H](c3ccccc3)[C@H](c3ccccc3)N2[C@@H]1c1ccccc1OCCO	0.163	0.494	0.0143	0.0467	0.335	0.221	-0.0706	-0.317 (inactive)	0.597	-0.0645	1.22	0.592 (inactive)	0.742 (inactive)	0.804 (inactive)	1.04	-0.829 (inactive)	0.129	0.546	1.11	-0.151
CC(=O)Nc1ccc([C@H]2[C@H](C)CC[C@H]3C(=O)N4[C@@H](CC[C@@H](C)[C@@H]4c4ccc(NC(C)=O)cc4)C(=O)N32)cc1	-0.508	0.482	-0.1	0.908	0.68	0.566	1.1	0.103 (inactive)	0.0863	0.132	1.53	0.817 (inactive)	-0.789 (inactive)	-0.145 (inactive)	1.63	0.987 (inactive)	-0.185	0.651	0.897	0.107
CO[C@H]1COC(=O)CC=C[C@H](C)[C@@H](OC)COC(=O)CC=C[C@@H]1C	-0.623	1.7	-0.0775	0.227	-0.209	-0.768	0.692	-1.12 (inactive)	-0.055	-0.0994	0.656	-0.49 (inactive)	-1.5 (inactive)	-0.98 (inactive)	-0.787	0.898 (inactive)	-0.169	0.764	-0.119	-0.0273
O=C1c2ccccc2[C@](Cc2ccccc2I)(C(=O)NCc2ccccc2)[C@H](c2ccc(CO)cc2)N1Cc1ccccc1C(F)(F)F	0.988	0.077	-0.131	-0.787	-1.28	0.385	-0.56	-1.98 (inactive)	-0.318	-0.134	1.27	0.417 (inactive)	-1.05 (inactive)	0.304 (inactive)	2.44	1.03 (inactive)	-0.0345	-1.05	-0.785	-0.179
Cc1ccc(S[C@]2(C(=O)NCCN3CCOCC3)CC(=O)N(C3Cc4ccccc4C3)[C@@H]2c2ccc(CO)cc2I)cc1	1.1	0.677	-0.19	-0.761	-1.11	1.69	0.544	-0.974 (inactive)	0.336	-0.0994	1.01	-2.08 (inactive)	-5.05 (inactive)	0.401 (inactive)	1.96	1.75 (inactive)	0.366	-1.62	-0.484	-0.204
CN1C(=O)C2C=CC(C(O)c3ccc(N(C)C)cc3)N(Nc3ccc([N+](=O)[O-])cc3[N+](=O)[O-])C2C1=O (stereo not given)	1.56	0.989	0.126	0.739	1.6	1.25	1.31	2 (inactive)	1.29	-0.0296	1.1	0.0069 (inactive)	-0.0787 (inactive)	-0.183 (inactive)	2.77	-0.465 (inactive)	0.452	0.0496	1.1	0.335
